# Screening data from PubChem.
# Rows were chosen to be rich in hits. Some 2.3% of all compounds tested hit in one or more screens of this group.
# Mcl-1 Bim block: inhibitors of Bim-Mcl-1 interaction, human. Q07820. Bead-based flow cytometry, Bim peptide-Mcl-1 binding. inhibition, % at 10 µM. 190,000 tested, 0.1% active; in the data active = inhibition above about 40%
# Target sequence (Q07820 whole entry, looked up): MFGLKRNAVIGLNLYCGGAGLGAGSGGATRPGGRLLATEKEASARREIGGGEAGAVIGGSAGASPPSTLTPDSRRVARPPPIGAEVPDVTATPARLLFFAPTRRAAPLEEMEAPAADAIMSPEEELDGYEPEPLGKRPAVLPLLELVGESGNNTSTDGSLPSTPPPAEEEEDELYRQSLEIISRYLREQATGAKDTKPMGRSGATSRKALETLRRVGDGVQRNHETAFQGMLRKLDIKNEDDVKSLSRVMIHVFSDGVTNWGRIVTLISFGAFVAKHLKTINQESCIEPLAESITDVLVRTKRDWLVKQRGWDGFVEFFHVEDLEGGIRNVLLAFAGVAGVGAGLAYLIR
# GLD-1 RNA inh: GLD-1-TGE RNA interaction inhibition (C. elegans); purified GLD-1 + fluorescein TGE RNA, fluorescence polarization; inhibition, % at 5.96 µM; 320,000 tested, 0.44% active;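 active = percent inhibition above a per-plate cutoff, the plate mean of test compounds plus 3 SD, cut at about 30% in these data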
# MCL1-BIM inh: inhibitors of human MCL1 binding to BIM-BH3 peptide; Q07820; GST-MCL1 / FITC-Bim-BH3 fluorescence polarization; inhibition, % at 10.9 µM; 320,000 tested, 0.68% active; AID 2057;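 active = inhibition above the mean inhibition of all tested compounds plus 3 SD, set per campaign, cut at about 40% in these data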;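 note: higher means more loss of mP so more displacement of Bim peptide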
# Mcl1-Noxa inh: disrupts binding of human Mcl-1 to Noxa peptide. 220,000 tested, 1.5% active. TR-FRET Mcl-1/Noxa peptide binding, 2 h. inhibition, % at 21.7 µM. AID 1022. Q07820;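 active = compounds that cut the protein-peptide binding signal by more than 50% relative to plate controls in a single-dose test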;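 note: His-tagged Mcl-1 with rhodamine Noxa BH3 peptide and terbium anti-His antibody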
# BCLXL inh: Bcl-xL (human) inhibition | Q07817 | GST-Bcl-xL / FITC-Bim BH3 peptide fluorescence polarization | inhibition, % at 10.9 µM | 320,000 tested, 0.7% active | AID 2129;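 active = inhibition above the mean of all tested compounds plus 3 SD, cutoff set per campaign, cut at about 30% in these data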;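 note: inhibitors lower millipolarization by displacing the labeled peptide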
# Target sequence (Q07817 whole entry, looked up): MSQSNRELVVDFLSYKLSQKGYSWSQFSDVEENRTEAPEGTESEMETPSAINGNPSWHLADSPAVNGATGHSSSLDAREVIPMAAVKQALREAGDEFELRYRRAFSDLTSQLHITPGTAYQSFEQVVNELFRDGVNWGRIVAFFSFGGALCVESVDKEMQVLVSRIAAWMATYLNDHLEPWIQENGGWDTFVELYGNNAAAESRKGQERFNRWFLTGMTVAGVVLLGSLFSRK
# Mcl1 Bid PPI: Mcl-1/Bid interaction inhibition. AID 1021. inhibition, % at 21.7 µM. 220,000 tested, 0.97% active. TR-FRET Mcl-1/Bid-Dy647 peptide binding, 1536-well;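 active = compounds that cut the binding signal by more than half at the single screening dose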;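 note: His-tagged Mcl-1 with europium anti-His antibody binding Bid BH3 peptide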
# Hits are given with their value; - = inactive; . = no result shown.
SMILES,Mcl-1 Bim block,GLD-1 RNA inh,MCL1-BIM inh,Mcl1-Noxa inh,BCLXL inh,Mcl1 Bid PPI
NC(=O)c1c(NC(=O)CSc2nnc(-c3ccco3)n2-c2ccccc2)sc2c1CCC2,-,-,-,88.1,-,-
O=S1(=O)NC(CC2=CCCCC2)C2CCCCC2O1 (stereo unspecified),.,-,-,.,-,.
COc1cccc(-c2ccc3c(N)c(C(=O)NC4CC4)sc3n2)c1,.,-,-,-,-,-
CCN(CC)c1ccc(NC(=O)c2ccccc2OCC(=O)OC)cc1,-,-,-,81,-,-
N#CC1=C(S)N(c2ccccc2)C(c2ccc(-c3cc(Cl)ccc3Cl)o2)NC1=O (stereo unspecified),-,-,-,75.5,-,-
COc1ccc(NS(=O)(=O)c2ccc(-n3nnc4ccccc43)c([N+](=O)[O-])c2)cc1,-,-,-,-,-,-
COC(=O)c1sc(-c2ccc(C(C)(C)C)cc2)cc1NC(=O)c1ccccc1C(=O)O,.,-,-,51,-,-
CC(/C=C/c1ccco1)=N/NC(=O)Cc1cccs1,-,-,-,87.1,-,-
Fc1ccc(Br)cc1C1C=C(c2ccc(Br)cc2)Nc2ncnn21 (stereo unspecified),-,-,-,-,-,-
CCC1(C)NC(=O)N(CC(=O)Nc2sc3c(c2C(=O)OC)CCCCC3)C1=O (stereo unspecified),-,-,-,-,-,-
COc1ccc(-c2cc(-c3ccco3)[nH]c(=O)c2C#N)cc1OC,.,-,46,-,46,-
N=C1/C(=C\c2coc3ccc(O)cc3c2=O)C(=O)N=C2SC=CN12,.,54.9,-,-,60.9,-
COc1ccc2oc(C(=O)Nc3nc(C)cs3)c(C)c2c1,.,-,-,.,-,.
COc1cc(/C=C2\SC(=O)N(c3ccc(Cl)cc3)C2=O)cc([N+](=O)[O-])c1O,-,.,.,76,.,90
COc1cc(-c2nc3cnccn3c2Nc2ccccc2)ccc1O,-,-,-,55,-,-
Cc1cc(C)n(C)c(=O)c1C#N,-,-,-,-,-,-
CCN(CC)S(=O)(=O)c1cc(NC(=O)Cn2ncc(Cl)c(Cl)c2=O)ccc1C,.,-,-,78,-,-
CN(C)c1ccc(N2CC(C)(C)C2=O)cc1,-,-,-,63,-,-
O=C(c1cccs1)[C@@H]1[C@@H]2C(=O)N(Cc3ccc4c(c3)OCO4)C(=O)[C@@H]2C2c3ccccc3C=CN21 (stereo partly specified),-,39.5,43.4,-,47.7,-
Cc1sccc1/C=N/NC(=O)c1cccc2ccccc12,-,-,-,92,-,-
COc1ccc(CCNc2nc(-c3cccnc3)cs2)cc1OC,-,-,-,-,-,90
Cc1cc(C(=O)OCC(=O)NC(C)C)c2ccccc2n1,.,-,-,-,-,-
COc1ccc2[nH]c(=O)c(CN(C(=O)C3CCCO3)c3ccc(C)c(C)c3)cc2c1 (stereo unspecified),.,-,-,-,-,100
Cc1[nH]c2ccc(C(=O)N3CCN(c4ccccn4)CC3)cc2c1C,.,-,-,.,-,.
CCC(C)NC(=O)c1ccc(NC(=O)CC2SC(N3CCCC3)=NC2=O)cc1 (stereo unspecified),.,-,-,.,-,.
SMILES,Mcl-1 Bim block,GLD-1 RNA inh,MCL1-BIM inh,Mcl1-Noxa inh,BCLXL inh,Mcl1 Bid PPI
CC(=O)Nc1ccc(NC(=S)NC(=O)/C=C/c2ccc(Cl)cc2)cc1,-,-,-,-,-,-
N#Cc1ccsc1NC(=O)CN1CCN(c2ccc(O)cc2)CC1,-,-,-,71.5,-,-
O=C(Cc1sc(-c2ccccc2Cl)nc1-c1ccccc1)Nc1ccccc1,-,-,-,-,-,84
COCCCNc1ncnc2c1sc1nc(-c3ccco3)c3c(c12)CC(C)(C)OC3,.,-,-,-,-,-
CN(C)c1ccc(C(=O)Nc2nnc(-c3ccc(Cl)cc3)o2)cc1,-,-,-,68.7,-,-
CCCOc1ccc(-c2nnc(N)s2)cc1,-,-,-,61.7,-,-
CC(/C=C1\SC(=S)N(NS(=O)(=O)c2ccc(C)cc2)C1=O)=C\c1ccccc1,.,-,-,93.5,-,66.4
Nc1ccc2nc(Cc3ccccc3)[nH]c2c1,.,76,-,-,-,-
N=C1/C(=C\c2coc3ccccc3c2=O)C(=O)N=C2SC(c3ccncc3)=NN12,.,-,-,61.1,-,-
CSc1nc(SCC(=O)NCc2ccco2)c2c3c(sc2n1)CN(C)CC3,-,-,-,83.7,-,-
O=c1cc(/N=C/c2coc3c(ccc4ccccc43)c2=O)[nH]c(=S)[nH]1,-,-,-,74,-,-
O=C(COC(=O)c1ccc(F)cc1)NC1CC1,.,-,-,.,-,.
Cn1nc(-c2ccccc2)cc1NS(=O)(=O)c1ccccc1,.,-,-,-,-,-
CC(=O)c1ccc(OCCCC(=O)N2CCN(S(=O)(=O)c3ccc(C(C)C)cc3)CC2)cc1,.,-,-,.,-,.
O=C1NN(c2ccccc2)C(=O)/C1=C\c1ccc2c(c1)OCO2,.,-,-,.,-,.
O=[N+]([O-])c1ncccc1OCc1ccccc1Br,.,-,-,.,-,.
COc1ccc(-c2csc(Nc3ccc(C)cn3)n2)cc1OC,-,-,-,-,-,-
COc1ccc(C(=O)NNC(=O)CCc2ccccc2OC)cc1,.,-,-,.,-,.
O=C(NCCNC(=O)c1ccccc1Cl)c1ccco1,.,-,-,.,-,.
Cc1cc(C)c(C(=O)C(C)OC(=O)c2ccccn2)cc1C (stereo unspecified),.,-,-,.,-,.
O=C(Cc1ccc(-c2ccccc2)cc1)NC1CCCC1,45.0,-,-,-,-,-
COc1ccc(Cc2nnc(NC(=O)Nc3ccccc3F)s2)cc1OC,.,-,-,.,-,.
O=C(NC(=S)N1CCCc2ccccc21)c1ccc(Cl)cc1,-,-,-,51,-,-
COc1ccc(CC(=O)NCc2cccs2)cc1,-,-,-,63.0,-,-
O=C(/C=C/c1ccco1)Nc1ccc(N2CCCC2)cc1,-,-,-,64.2,-,-
SMILES,Mcl-1 Bim block,GLD-1 RNA inh,MCL1-BIM inh,Mcl1-Noxa inh,BCLXL inh,Mcl1 Bid PPI
COCC(C)NC(=O)c1cc2cccc([N+](=O)[O-])c2[nH]1 (stereo unspecified),.,-,-,-,-,-
NC(=S)N/N=C/c1ccc(-c2ccc([N+](=O)[O-])cc2)o1,-,-,-,52,-,-
C/C(=C\COc1ccc2ccc(=O)oc2c1)CC[C@@H](O)C(C)(C)O,.,-,-,.,160,.
Cc1cc2cc(NC(=O)c3ccco3)ccc2[nH]1,-,-,-,-,-,-
CC1(C)Cc2cccc(OCC(=O)OCC(=O)Nc3ccccc3)c2O1,.,-,-,.,-,.
CC(/C=C1\SC(=S)N(NS(=O)(=O)c2ccccc2)C1=O)=C\c1ccccc1,.,-,-,78.5,-,-
COc1ccc(C)cc1-n1nnnc1SC/C(O)=C(\C#N)c1nc2ccccc2[nH]1,-,-,-,-,-,-
